SARS PLP yeast – inhibitors of SARS-CoV papain-like protease in yeast; S. cerevisiae expressing SARS-CoV PLpro, growth rescue; Potency, µM (top dose mostly 32.9 µM), usual class: activators; 0.19% of 330,000 active; calls by dose curve; note: nearly all actives have a fitted effect of over 55% in size
AmpC inh no detg – AmpC beta-lactamase inhibition without detergent; P00811; AmpC nitrocefin hydrolysis, absorbance 480 nm, 0.0001% Triton; Potency, µM (highest dose often 57.1 µM), actives largely listed as inhibitors; 0.52% of 330,000 active; AID 485341; note: nearly all actives have a fitted effect of over 20% in size
Target sequence (P00811 whole entry, looked up): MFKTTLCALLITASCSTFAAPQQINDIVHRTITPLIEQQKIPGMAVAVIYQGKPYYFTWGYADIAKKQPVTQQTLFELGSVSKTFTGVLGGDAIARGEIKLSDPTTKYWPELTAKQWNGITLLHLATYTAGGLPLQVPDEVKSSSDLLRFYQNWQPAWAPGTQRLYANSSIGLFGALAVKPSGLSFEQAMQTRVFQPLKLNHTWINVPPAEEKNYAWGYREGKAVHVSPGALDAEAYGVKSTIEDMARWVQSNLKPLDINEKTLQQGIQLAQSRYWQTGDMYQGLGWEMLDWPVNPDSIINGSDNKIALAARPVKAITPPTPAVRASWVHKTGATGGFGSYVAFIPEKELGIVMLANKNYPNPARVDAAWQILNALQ
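AmpC (5.3 nM in the dispensed reagent) in 20 mM phosphate pH 7.0 with 0.01% (detergent screen) or 0.0001% Triton X-100 was preincubated with compounds for 15 min at room temperature. Nitrocefin was then added from an 800 uM solution, and hydrolysis was followed at 480 nm.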
Shiga toxin inh – inhibitors of Shiga toxin in Vero cells; inhibition, % at 38.7 µM; Vero cells, Shiga toxin protein synthesis inhibition reporter; 9.2% of 290,000 active; in the data active = inhibition mostly above about 28%, no sharp cut-off; inactive = mostly below about 43%
CHX counter – counter-screen for Shiga toxin inhibitors: cycloheximide protein synthesis inhibition | cell reporter, cycloheximide protein synthesis inhibition counterscreen | max response, % | 12% of 300,000 active; in the data active = max response mostly above about 13%, no sharp cut-off; inactive = mostly below about 14%; note: read at 38.3 µM for the half of the compounds with a filed dose
AmpC detergent – inhibitors of E. coli AmpC beta-lactamase with detergent; AID 485294; Potency, µM (doses to about 114 µM), hits mostly inhibitors; P00811; 0.041% of 370,000 active; AmpC hydrolysis of nitrocefin, absorbance 480 nm, 0.01% Triton; note: nearly all actives have a fitted effect of over 25% in size
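20 mM phosphate pH 7.0 + 0.01% (detergent screen) or 0.0001% Triton X-100; 5.3 nM AmpC reagent; cpd preinc 15 min RT; nitrocefin (800 uM stock) to start; A480 q20 s × 4 min; Activity was normalised to no-enzyme and no-compound control wells.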
AMA1-RON2 inh – disrupts binding of P. falciparum AMA1 to RON2; AlphaScreen AMA1-biotinylated RON2 peptide binding; Potency, µM (series often up to 58.2 µM), hits mostly inhibitors; 0.2% of 360,000 active; note: nearly all actives have a fitted effect of over 45% in size
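AMA1 (3D7) with his tag at 25 nM final met compounds first, then biotinylated RON2 peptide at 25 nM; detection used donor plus acceptor beads, 10 µg/mL apiece, read by AlphaScreen after 30 min at room temperature.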
Hits are given with their value; - = inactive; ? = inconclusive; . = no result given; ! = not active in a repeat; [ ] = dose if it differs, or a comment. The full list was thinned out, with hits kept by preference. Unless noted, calls come from the whole dose curve; as a rule, active = well fitted curve in the direction sought with a large enough effect; inconclusive = small, poorly fitted or top-dose-only effect, or another doubt; inactive = no such curve, though single readings can be large; an effect the other way counts as inactive or inconclusive.

SMILES	SARS PLP yeast	AmpC inh no detg	Shiga toxin inh	CHX counter	AmpC detergent	AMA1-RON2 inh
CC(=O)Nc1ccc(NC(=O)c2ccccc2Br)cc1	.	.	.	.	.	-
CCC(=NN=C(CC)c1ccccc1O)c1ccccc1O	.	.	.	.	.	-
COC(=O)CCn1c(C)cc(C(=O)COc2ccccc2C(N)=O)c1C	-	-	-	-	-	-
CCOC(=O)c1csc(NC(=O)CC2CCCC2)n1	-	-[11.4 µM]	32	25	-	-
Cc1cn([C@H]2C[C@H](O)[C@@H](CCC(=O)NCCCn3ccnc3)O2)c(=O)[nH]c1=O	-	-	.	.	.	-
COC(c1ccccc1)c1nnc(CCC(=O)N(C)Cc2cccc(-n3cccn3)c2)o1 (stereo not given)	-	-	106.9	33.1	-	-
Cc1cccc(C(=O)NNC(=O)c2ccccc2[N+](=O)[O-])c1	-	-	-	-	-	-
O=C(N1CCOCC1)C1(S(=O)(=O)c2ccccc2)CC=CC1	-	-	-	-	-	-
CC(=O)C1(O)CCC2C3CC(C)C4=CC(=O)C=CC4(C)C3(F)C(O)CC21C (stereo not given)	.	.	.	.	.	-
CC(=O)c1sc(NC(=O)c2ccc(Cn3cc(Br)cn3)o2)nc1C	-	-	-	-	?	-
COc1ccc(-c2nnc(SCC(=O)c3ccc[nH]3)o2)cc1	?	-	151.4	35.9	-	-
CN(C)c1ccc(Nc2nc(N)c3ccccc3n2)cc1	-	-	.	-	-	?
Cc1ccc(NC(=S)NC(=O)/C=C/c2ccco2)c(O)c1	-	-	-	60	-	-
Cc1cc(SCC(=O)N/N=C/c2ccccc2C(=O)O)c(C)cc1Br	-	-	-	-	-	-
O=C(Cc1cccs1)Nc1cccc(-c2nc3cc4ccccc4cc3[nH]2)c1	-	-	120	68	-	-
O=C(Nc1ccccc1)N(C1=NCCCCS1)c1cccc2ccccc12	-	-	-	46	-	-
O=C1CSC(c2ccccn2)N1Cc1cn2ccccc2n1 (stereo not given)	-	-	-	-	?	-
Cc1cc(=O)oc2cc(OCc3ccc(C(=O)OCC(=O)Nc4ccccc4OC(F)F)cc3)ccc12	-	22.4µM	-	-	-	?
COc1ccc(CNC(=S)N/N=C/c2ccc(OC)c(OC)c2)cc1	-	-	-	21	-	-
Cc1ccc(SCc2ccc(C(=O)Nc3nccs3)o2)cc1	-	-	81	38	-	-
CN(C)c1ccc(C(=O)OCC(=O)N2CCCCCC2)cc1	-	-	106	36	-	-
CCOc1cccc(C(=O)Nc2ccc3oc(-c4ccc(C(C)(C)C)cc4)nc3c2)c1	.	.	.	.	-	.
O=c1c2ccccc2nnn1CSc1ccccc1F	-	-	55	63	-	-
Brc1ccc(/C=N/Nc2ccccc2)cc1	-	-	60	43	-	-
CN(C)S(=O)(=O)Nc1ccc2c(c1)Cc1ccccc1-2	-	-	107	29	?	-
SMILES	SARS PLP yeast	AmpC inh no detg	Shiga toxin inh	CHX counter	AmpC detergent	AMA1-RON2 inh
Cc1cc(C)nc(NC(=O)CSc2nc3cc(Cl)ccc3s2)n1	-	-	-	-	-	-
CC(=O)c1cccc(NC(=O)COC(=O)c2cccs2)c1	-	-	69	59	-	-
Cc1ccc(-n2cnc3scc(-c4cccs4)c3c2=O)cc1	-	-	-	-	-	-
CCOc1ccc2[nH]c3c(NCCOC)ncnc3c2c1	-	-	67	29	-	-
Cc1nc(N)sc1-c1csc(Nc2ncccn2)n1	-	-[11.4 µM]	42	44	?	-
NC1=NC[C@H](Cc2ccccc2)N1CCc1cc(C(F)(F)F)cc(C(F)(F)F)c1	-	-	-	-	-	-
Cc1cc(N2C(=O)C(O)=C(C(=O)c3ccco3)C2c2cccc(Cl)c2)no1 (stereo not given)	-	-	-	-	-	-
CNC(=S)NNC(=O)CSCc1c(Cl)cccc1Cl	-	-	-	-	-	-
COP(=S)(OC)Oc1nc(Cl)c(Cl)cc1Cl	.	.	-	-	.	.

Source: PubChem
